Values joined by “and” are separate entries in the source; they are usually repeats but may differ in a detail not shown here. Equal entries are not always repeated. Records with an inconclusive call do not appear. The source holds several records for some structures; these can differ, active in one and inactive in another. Active and inactive are the calls of the source. How the source made its calls: active means hit-call score of the fitted dose curve at least 0.9, where 1 is the maximum; inconclusive means response in the unintended direction; inactive means score below 0.9.
Key:
[1] = read-out: HMG-CoA synthase (HMGCS2), HMGCS2 (gene 3158); assay: CLD_HMGCS2_6hr: CellzDirect (CLD) Gene Expression Assay for HMG-CoA synthase (HMGCS2) at 6 hours (AID 2283682);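 further: actives raise HMGCS2 transcript above the 0.2% DMSO vehicle baseline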
Summary of the method: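 HMGCS2 transcript induction read by quantitative nuclease protection with chemiluminescence, 6 h after dosing of primary human hepatocytes. Baseline was 0.2% DMSO vehicle; phase-contrast morphology gave a yes/no cytotoxicity annotation.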

[2] = read-out: Cytochrome P450 2B6 (Homo sapiens) (UniProt P20813); assay: CLD_CYP2B6_24hr: CellzDirect (CLD) Gene Expression Assay for xenobiotic metabolism (CYP2B6) at 24 hours (AID 2283686)
Summary of the method: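 qNPA chemiluminescent measurement of mRNA at 24 hours in human primary hepatocyte cultures from two donor preparations, with daily fresh dosing and 0.2% DMSO vehicle as baseline. Morphology-based cytotoxicity flagged yes/no.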

[3] = read-out: Cytochrome P450 2C19 (Homo sapiens) (UniProt P33261); assay: CLD_CYP2C19_24hr: CellzDirect (CLD) Gene Expression Assay for xenobiotic metabolism (CYP2C19) at 24 hours (AID 2283687);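 further: activity means mRNA induction above DMSO vehicle baseline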
Summary of the method: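 CYP2C19 mRNA was quantified by qNPA chemiluminescence after 24 h of daily dosing of cultured human primary hepatocytes from two donors; vehicle was 0.2% DMSO, and increases over DMSO baseline were fitted.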

[4] = read-out: Broad substrate specificity ATP-binding cassette transporter ABCG2 (Homo sapiens) (UniProt Q9UNQ0); assay: CLD_ABCG2_24hr: CellzDirect (CLD) Gene Expression Assay for ABC Transporter (ABCG2) at 24 hours (AID 2283685)
Summary of the method: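 ABCG2 mRNA induction, read as gain of chemiluminescent signal over 0.2% DMSO, was measured by quantitative nuclease protection at 24 h. Cultured human liver hepatocytes were given fresh dosing solutions of test chemicals at several concentrations each day.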

[5] = read-out: Cytochrome P450 2C9 (Homo sapiens) (UniProt P11712); assay: CLD_CYP2C9_24hr: CellzDirect (CLD) Gene Expression Assay for xenobiotic metabolism (CYP2C9) at 24 hours (AID 2283688)
Summary of the method: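 Induction of CYP2C9 mRNA was quantified by quantitative nuclease protection assay (chemiluminescence), gain of signal versus 0.2% DMSO vehicle, 24 h after dosing. Human primary hepatocytes (two donors) received fresh chemical daily at multiple concentrations; morphology-based cytotoxicity flagged yes/no.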

[6] = read-out: Glyceraldehyde-3-phosphate dehydrogenase (Homo sapiens) (UniProt P04406); assay: CLD_GAPDH_24hr: CellzDirect (CLD) Gene Expression Assay for Baseline Control (Glyceraldehyde 3-phosphate dehydrogenase) at 24 hours (AID 2283692)
Summary of the method: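 GAPDH baseline-control readout: qNPA chemiluminescent mRNA signal in human primary hepatocytes harvested 24 h after daily dosing, normalised to 0.2% DMSO with positive fitting direction; cytotoxicity annotated by phase-contrast morphology.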

[7] = read-out: HMG-CoA synthase (HMGCS2), HMGCS2 (gene 3158); assay: CLD_HMGCS2_24hr: CellzDirect (CLD) Gene Expression Assay for HMG-CoA synthase (HMGCS2) at 24 hours (AID 2283691)
Summary of the method: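 qNPA with S1 nuclease digestion and chemiluminescent detection gave HMGCS2 transcript levels, fitted upward against 0.2% DMSO vehicle. Cultured human hepatocytes (two donors) received fresh compound daily and were harvested at 24 h; phase-contrast morphology flagged cytotoxicity.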

[8] = read-out: ABC Transporter (ABCB1), ABCB1 (gene 5243); assay: CLD_ABCB1_24hr: CellzDirect (CLD) Gene Expression Assay for ABC Transporter (ABCB1) at 24 hours (AID 2283684)
Summary of the method: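 ABCB1 mRNA induction versus 0.2% DMSO vehicle was read by qNPA chemiluminescence at 24 h. Cultured human hepatocytes from two donor preparations received daily fresh dosing, and phase-contrast cytotoxicity calls were annotated alongside the data.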

[9] = read-out: xenobiotic metabolism (CYP1A2), CYP1A2 (gene 1544); assay: CLD_CYP1A2_24hr: CellzDirect (CLD) Gene Expression Assay for xenobiotic metabolism (CYP1A2) at 24 hours (AID 2283683)
Summary of the method: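 CYP1A2 mRNA induction measured by quantitative nuclease protection (chemiluminescent) in human primary hepatocytes 24 h after multi-concentration chemical dosing with daily fresh solutions. DMSO (0.2%) baseline; positive-direction fitting; morphology-based cytotoxicity noted.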

[10] = read-out: Cytochrome P450 3A4 (Homo sapiens) (UniProt P08684); assay: CLD_CYP3A4_24hr: CellzDirect (CLD) Gene Expression Assay for xenobiotic metabolism (CYP3A4) at 24 hours (AID 2283689)
Summary of the method: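 CYP3A4 mRNA induction read by quantitative nuclease protection (chemiluminescence) 24 hr after dosing. Cultured human hepatocytes (two donor preparations) treated daily, vehicle 0.2% DMSO; phase-contrast morphology annotates cytotoxicity.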

Measured: AC50

Sequence of Broad substrate specificity ATP-binding cassette transporter ABCG2 (Homo sapiens) (Q9UNQ0 whole entry, looked up): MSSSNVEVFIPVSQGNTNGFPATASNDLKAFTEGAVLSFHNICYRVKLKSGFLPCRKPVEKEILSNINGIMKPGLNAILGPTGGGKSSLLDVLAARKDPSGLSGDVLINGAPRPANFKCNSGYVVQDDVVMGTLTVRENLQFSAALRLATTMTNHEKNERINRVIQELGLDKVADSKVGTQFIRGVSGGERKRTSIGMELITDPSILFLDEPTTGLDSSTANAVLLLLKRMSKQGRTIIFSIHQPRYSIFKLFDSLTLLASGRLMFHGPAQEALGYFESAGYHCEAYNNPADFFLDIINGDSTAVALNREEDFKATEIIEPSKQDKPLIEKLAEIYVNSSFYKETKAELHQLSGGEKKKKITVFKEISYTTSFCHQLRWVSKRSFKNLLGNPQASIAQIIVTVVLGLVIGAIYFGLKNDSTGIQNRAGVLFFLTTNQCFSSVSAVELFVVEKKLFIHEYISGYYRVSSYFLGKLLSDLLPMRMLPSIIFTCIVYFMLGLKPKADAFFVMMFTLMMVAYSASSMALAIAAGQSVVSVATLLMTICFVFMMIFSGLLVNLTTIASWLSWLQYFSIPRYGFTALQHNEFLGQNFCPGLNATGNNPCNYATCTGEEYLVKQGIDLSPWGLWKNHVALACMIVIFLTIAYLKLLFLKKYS
Sequence of Cytochrome P450 2C19 (Homo sapiens) (P33261 whole entry, looked up): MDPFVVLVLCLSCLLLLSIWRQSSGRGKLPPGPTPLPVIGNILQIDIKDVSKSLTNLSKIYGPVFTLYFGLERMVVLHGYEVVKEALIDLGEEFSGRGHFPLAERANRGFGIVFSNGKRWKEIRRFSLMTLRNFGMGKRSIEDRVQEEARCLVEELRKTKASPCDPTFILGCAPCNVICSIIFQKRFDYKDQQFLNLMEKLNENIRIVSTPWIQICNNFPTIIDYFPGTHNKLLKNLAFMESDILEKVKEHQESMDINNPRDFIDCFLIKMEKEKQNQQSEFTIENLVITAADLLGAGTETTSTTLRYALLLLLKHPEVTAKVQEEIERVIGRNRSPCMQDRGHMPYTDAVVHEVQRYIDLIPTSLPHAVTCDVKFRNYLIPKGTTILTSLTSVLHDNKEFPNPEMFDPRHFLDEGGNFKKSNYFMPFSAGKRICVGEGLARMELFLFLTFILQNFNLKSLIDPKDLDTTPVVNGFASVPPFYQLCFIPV
Sequence of Glyceraldehyde-3-phosphate dehydrogenase (Homo sapiens) (P04406 whole entry, looked up): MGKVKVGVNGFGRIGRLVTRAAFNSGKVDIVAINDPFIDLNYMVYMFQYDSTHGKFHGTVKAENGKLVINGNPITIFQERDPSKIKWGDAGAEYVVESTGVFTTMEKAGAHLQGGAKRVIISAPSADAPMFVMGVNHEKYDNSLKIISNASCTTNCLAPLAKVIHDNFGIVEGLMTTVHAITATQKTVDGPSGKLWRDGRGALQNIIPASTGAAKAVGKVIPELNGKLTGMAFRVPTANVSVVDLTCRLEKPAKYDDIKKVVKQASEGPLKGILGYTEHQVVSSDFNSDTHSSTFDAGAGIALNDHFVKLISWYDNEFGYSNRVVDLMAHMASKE
Sequence of Cytochrome P450 3A4 (Homo sapiens) (P08684 whole entry, looked up): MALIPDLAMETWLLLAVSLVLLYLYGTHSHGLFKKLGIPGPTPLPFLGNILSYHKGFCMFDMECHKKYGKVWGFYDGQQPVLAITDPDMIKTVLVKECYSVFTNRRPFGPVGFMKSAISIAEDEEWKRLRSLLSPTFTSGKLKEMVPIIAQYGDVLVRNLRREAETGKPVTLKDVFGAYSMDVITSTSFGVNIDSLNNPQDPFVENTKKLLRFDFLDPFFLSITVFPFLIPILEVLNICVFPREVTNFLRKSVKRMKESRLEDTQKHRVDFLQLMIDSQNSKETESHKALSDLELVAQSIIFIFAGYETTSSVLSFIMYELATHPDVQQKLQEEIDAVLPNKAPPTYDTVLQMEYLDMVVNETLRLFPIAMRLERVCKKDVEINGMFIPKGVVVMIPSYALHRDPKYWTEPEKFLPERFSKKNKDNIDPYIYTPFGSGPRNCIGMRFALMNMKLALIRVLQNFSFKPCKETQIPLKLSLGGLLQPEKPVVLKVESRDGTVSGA

CCNc1nc(Cl)nc(NC(C)C)n1
active: [2] 3.92 µM
inactive: [1] | [3]

N#CC(CCc1ccc(Cl)cc1)(Cn1cncn1)c1ccccc1 (stereo unspecified)
active: [2] 0.389 µM
inactive: [1] | [4] | [3] | [5] | [6]

COc1nc(C)nc(NC(=O)NS(=O)(=O)c2ccccc2CCC(F)(F)F)n1
active: [2] 3.4 µM and 5.71 µM and 908 nM
not listed: [8] | [9] | [10]
inactive: all other assays above

COc1cnc(OC)n2nc(NS(=O)(=O)c3c(OCC(F)F)cccc3C(F)(F)F)nc12
inactive: [1] | [8] | [4] | [2] | [3]

CCOP(=S)(OCC)SCn1c(=O)oc2cc(Cl)ccc21
active: [9] 3.97 µM | [2] 3.97 µM
inactive: [1] | [4]

CCCC1COC(Cn2cncn2)(c2ccc(Cl)cc2Cl)O1 (stereo unspecified)
active: [9] 2.13 µM | [2] 0.668 µM
inactive: [1] | [4]

CCCCC(CC)COC(=O)c1ccccc1C(=O)OCC(CC)CCCC (stereo unspecified)
inactive: [1] | [2] | [3] | [5] | [6]

COC(=O)c1ccccc1C(=O)OC
inactive: [1] | [2] | [3] | [5] | [6]

C=CCC1=C(C)C(OC(=O)C2C(C=C(C)C)C2(C)C)CC1=O (stereo unspecified)
inactive: [1] | [4] | [2] | [6]

C=CCC1=C(C)[C@@H](OC(=O)[C@@H]2[C@@H](C=C(C)C)C2(C)C)CC1=O
active: [2] 20 µM
inactive: [1] | [4] | [5]

CCCCOC(=O)c1ccccc1C(=O)OCCCC
active: [2] 5.33 µM
inactive: [1] | [4] | [2] | [5] | [7] | [6]

CC(C)(C)c1ccc(CSc2cnn(C(C)(C)C)c(=O)c2Cl)cc1
active: [10] 39.3 µM
inactive: [1] | [9] | [4] | [3]

O=C(O)COc1nc(Cl)c(Cl)cc1Cl
not listed: [8] | [9] | [10]
inactive: all other assays above

CC1COC(Cn2cncn2)(c2ccc(Oc3ccc(Cl)cc3)cc2Cl)O1 (stereo unspecified)
active: [9] 0.729 µM | [2] 0.000442 µM
inactive: [1] | [4] | [3]

From PubChem BioAssay (EPA / NIEHS)
